An excerpt weighted towards active compounds, which were near 2.4% of everything screened.
CHRM1 PAM = positive allosteric modulators of human M1 muscarinic receptor. 0.088% of 360,000 active. activation, % at 3 µM. P11229. CHO-K1 hM1, Fluo-8 calcium fluorescence, ACh EC20; 0% = ACh EC20, 100% = maximal ACh; in the data active means activation above about 19%, passing the limit was not always enough
Target sequence (P11229 whole entry, looked up): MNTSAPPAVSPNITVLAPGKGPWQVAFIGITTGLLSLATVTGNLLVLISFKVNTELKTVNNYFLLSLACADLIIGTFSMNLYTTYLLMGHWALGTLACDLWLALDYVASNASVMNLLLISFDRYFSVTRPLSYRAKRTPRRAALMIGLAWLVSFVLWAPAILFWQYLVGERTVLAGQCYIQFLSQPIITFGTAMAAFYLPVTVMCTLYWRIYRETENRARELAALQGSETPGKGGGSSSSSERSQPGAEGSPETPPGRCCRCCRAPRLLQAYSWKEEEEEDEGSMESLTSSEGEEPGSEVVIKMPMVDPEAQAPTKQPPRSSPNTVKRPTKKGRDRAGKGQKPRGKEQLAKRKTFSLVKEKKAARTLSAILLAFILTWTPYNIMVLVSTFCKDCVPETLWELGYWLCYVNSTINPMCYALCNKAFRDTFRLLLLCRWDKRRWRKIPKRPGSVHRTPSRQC
CHO-K1 Ca antag = M1 antagonist counterscreen hit in parental CHO-K1 cells | ATP-induced calcium, Fluo-8 fluorescence | 0.6% of 360,000 active | inhibition, % at 3 µM;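 active means inhibition above a per-plate cutoff, the plate's mean sample inhibition plus 3 SD, cut at about 24% in these data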;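 further: 0% = DMSO plus EC80 ATP and 100% = DMSO alone without ATP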
CHO-K1 Ca ag = counter-screen for M1 agonists: effect in parental CHO-K1 cells; activation, % at 3 µM; 0.48% of 360,000 active; AID 602248; Fluo-8 calcium fluorescence; scaled to maximal ATP response, vehicle zero; in the data active means activation above about 15%;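 further: untransfected CHO-K1 host cells lacking M1 receptor as counterscreen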
CHRM1 antagonist = antagonists of human M1 muscarinic receptor; inhibition, % at 3 µM; P11229; AID 588852; CHO-K1 hM1, Fluo-8 calcium fluorescence, ACh EC80 antagonist; 1.3% of 360,000 active;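 active means percent inhibition above its own plate's cutoff, namely the mean of that plate's compound wells plus 3 SD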;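 further: peak over basal fluorescence ratio during 140 s after agonist addition; 0% = ACh EC80 plus DMSO and 100% = DMSO alone without agonist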
M1 PAM parental = counter-screen for M1 PAMs: effect in parental CHO-K1 cells | activation, % at 3 µM | AID 602247 | ATP EC20, Fluo-8 calcium fluorescence; 0% at ATP EC20, 100% at ATP max | 0.02% of 360,000 active;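 active means activation above the run cutoff, the mean activation of all test compounds plus 3 SD, cut at about 40% in these data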;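 further: peak over basal fluorescence ratio in a 140 s read after ATP addition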
CHRM1 agonist = agonists of human M1 muscarinic receptor; CHO-K1 hM1, Fluo-8 calcium fluorescence, agonist mode; 0% DMSO, 100% acetylcholine EC100; 0.33% of 360,000 active; activation, % at 3 µM;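 active means activation above the run's mean compound activation plus 3 SD, cut at about 16% in these data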;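 further: peak over basal fluorescence ratio within a 140 s kinetic read after compound addition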
An asterisk follows results filed as active.

SMILES | CHRM1 PAM | CHO-K1 Ca antag | CHO-K1 Ca ag | CHRM1 antagonist | M1 PAM parental | CHRM1 agonist
C#CC[N+](C)(C)CCCCCCCCC | -3 | -5 | 0 | 8 | 24 | -7
CCNC(=O)C1(C)CCN(C(=O)c2ccc3snnc3c2)C1 (stereo not drawn) | 14 | -6 | 0 | -23 | 9 | 0
COc1ccc(N2CCN(Cc3nc4c(c(=O)n(C)c(=O)n4C)n3CCc3ccccc3)CC2)cc1 | 10 | 27* | 0 | -15 | -5 | 5
Cc1ccc(C(=O)N2CCN(S(=O)(=O)c3cc(Br)ccc3Br)CC2)o1 | 5 | -22 | 2 | -8 | -6 | -5
COc1ccc(C(CC(=O)c2ccccc2)S(=O)(=O)c2ccc(C)cc2)cc1 (stereo not drawn) | 9 | -12 | 0 | -16 | 16 | -6
COc1ccc(C(=O)Nc2ccc3c(c2)Cc2ccccc2-3)cc1 | 10 | 24* | 0 | -1 | -6 | 0
CC1(c2ccc(OC(F)F)cc2)NC(=O)N(CC(=O)Nc2ccc(OC(F)F)cc2)C1=O (stereo not drawn) | -3 | 28* | 33* | 29* | 8 | 36*
COc1ccc(CN(Cc2ccccn2)S(=O)(=O)c2ccc(-n3cnnn3)c(OC)c2)cc1 | -8 | -21 | 4 | -21 | 1 | -7
CN1CCN(C2Cc3cc(Cl)ccc3Sc3cc(F)ccc32)CC1 (stereo not drawn) | -26 | -6 | 9 | 99* | 18 | -5
COCCN(CCOC)CC(O)COC(c1ccccc1)c1ccccc1 (stereo not drawn) | -2 | 1 | 1 | -12 | 22 | -16
CCOc1ccccc1NC(=O)COC(=O)CN1C(=O)NC(C)(C)C1=O | 4 | 6 | 0 | 0 | -11 | -1
COc1ccc(N=C2SCC(c3ccc([N+](=O)[O-])cc3)=NN2CCO)cc1 | -7 | 15 | 15* | 12 | -7 | -2
OC(CCN1CCCCC1)(c1ccccc1)C1C[C@@H]2C=C[C@H]1C2 (stereo partly drawn) | -26 | -1 | 0 | 99* | 12 | -9
Cc1ccc(/C=C2/C(=O)N(c3ccccc3)C(=S)N2C)o1 | 9 | 25* | 0 | -10 | -16 | -4
CCOC(=O)N1CCC(NCCNC(=O)c2ccccc2)CC1 | -14 | 0 | 1 | 48* | 9 | 53*
COc1ccc(C)cc1NC(=O)CSc1nc2ccccc2nc1N1CC(C)OC(C)C1 (stereo not drawn) | -6 | -3 | 0 | 9 | 3 | -7
O=C(Cc1ccc(Br)cc1)OCC(=O)N1CCCCCC1 | 0 | -5 | 0 | -4 | 7 | -4
O=C(Nc1ccc2snnc2c1)Nc1cccc2ccccc12 | -7 | 29* | 8 | -9 | 4 | 17*
COc1ccc(S(N)(=O)=O)cc1C(=O)OCCCOc1ccc(F)cc1 | 3 | 11 | 18* | -1 | 2 | -2
COc1ccc(N(C)S(=O)(=O)c2cccc(C(=O)OCC(=O)NCc3ccccc3OC)c2)cc1 | -13 | 0 | 10 | 25* | 2 | 1
CC(OC(=O)/C(C#N)=C/c1ccc(N(C)C)cc1)C(=O)NCc1ccco1 (stereo not drawn) | -1 | 8 | 3 | 3 | -14 | 4
Cc1ccc(NC(=O)C2=CC(c3ccc(C)cc3)=NS(=O)(=O)N2C)cc1 | -23 | 16 | 12 | 36* | -8 | 4
CSC(=NC#N)N1CCN(c2ccc(Cl)cc2)CC1 | -1 | 4 | 1 | 10 | -4 | -2
O=C1OCCN1C(=O)[C@H]1[C@H](c2ccc(Cl)cc2)C(c2ccccc2)=NN1c1ccccc1 | -13 | -1 | 0 | 26* | -7 | -3
COc1cc(CNC(=O)c2cnc(C)cn2)cc(OC)c1 | 16 | 23 | 0 | -5 | 9 | 6
SMILES | CHRM1 PAM | CHO-K1 Ca antag | CHO-K1 Ca ag | CHRM1 antagonist | M1 PAM parental | CHRM1 agonist
O=C(NC1CCCCC1)N1CCN(c2ccc(Cl)cc2)CC1 | 0 | -10 | 12 | 5 | 6 | 1
COc1cc(/C=N/O)ccc1Oc1cnccn1 | 9 | -9 | 0 | -14 | 1 | -3
COC(=O)C1CCCCN1C(=O)c1cc(COc2cccc3cnccc23)on1 (stereo not drawn) | -15 | 28* | 15* | 43* | -22 | 1
Cc1ccc(S(=O)(=O)CC2CSc3nc(N)cc(=O)n32)cc1 (stereo not drawn) | 3 | -11 | 0 | -5 | 18 | -4
COC(C[C@@H](O)[C@H](C)[C@@H](O)COCc1ccccc1)OC | -32 | -10 | 1 | 51* | 14 | -9
CCCNC(=O)[C@@H]1CCCN1C(=O)C1CCN(S(=O)(=O)c2ccc(C)cc2)CC1 | 8 | -2 | 0 | -5 | 0 | -1
COc1cc(/C=C(\C#N)c2nc3ccc(C)cc3[nH]2)c([N+](=O)[O-])cc1OC | 4 | -9 | 0 | -29 | 19 | 13
CN1/C(=C\C(=O)COC(=O)Cn2nnc(-c3ccccc3)n2)C(C)(C)c2ccccc21 | -11 | 24* | 1 | 9 | -7 | -1
COc1cccc(NC(=O)N2CCC(NC(=O)C3CCCCC3)CC2)c1 | 28* | -12 | 0 | -1 | 13 | -2
CN1C(=O)/C(=C\c2ccc(N(C)C)cc2)OC1=S | -22 | 27* | 30* | 39* | -18 | 53*
COC(=O)c1c(C(=O)OC)c(-c2ccccc2)n2c1CS(=O)(=O)C2 | 1 | 26* | 0 | -1 | -6 | -1
CC(=O)Nc1ccc(S(=O)(=O)Oc2ccc(/C=N/NC(=O)c3ccc(Cl)cc3)cc2)cc1 | -1 | 0 | 2 | 13 | 15 | -2
O=C(N/N=C1\CCCCc2ccccc21)c1ccccn1 | 8 | 29* | 0 | -4 | -15 | -13
CC(=O)Nc1ccc(Sc2ncccc2C(=O)Nc2ccc(F)cc2)cn1 | -24 | 12 | 37* | 52* | -15 | 69*
CN(C)c1ccc(-c2cccc3nccn23)cc1 | 1 | -9 | 1 | -9 | 16 | -8
COc1ccc(CN(C)C(=O)CNC(=O)c2ccc3ccccc3c2)c(OC)c1 | 3 | -10 | 5 | -3 | 5 | -3
COc1ccc(CN2CCC(Cc3ccccc3)CC2)c(C)c1C | -25 | -9 | 3 | 33* | 25 | -8
C[C@]12c3[nH]c4ccccc4c3CCN1C(=O)C(CC(=O)NCCC1=CCCCC1)C[C@@H]2C(=O)N1CCCCC1 (stereo partly drawn) | 8 | -2 | 0 | -12 | 16 | -1
COc1ccc(-c2cn(-c3ccc(SC(F)F)cc3)c3[n+]2CCC3)cc1OC | -9 | -4 | 0 | 2 | 15 | -10
Cc1cc(=O)oc2c(CN3CCCC3)c(O)c(Cl)cc12 | 6 | -5 | 0 | -6 | 1 | -4
Cc1ccc(CN(C(=O)CNC(=O)c2cccs2)C(C(=O)NCC2CCCO2)c2ccccc2)cc1 (stereo not drawn) | -27 | -3 | 7 | 43* | 3 | -1

Assay outcomes (PubChem BioAssay)
